{
  "source": "PubChem BioAssay AID488862",
  "about": "(Broad Institute, 2010)",
  "note": "“And” between values parts separate entries of the source, which are not always exact repeats. Equal entries are not always repeated. The whole screen tested about 340,000 compounds, of which about 1,200 (0.35%) were called active. Rule as the data show it: active = inhibition above about 52%; inactive = the rest. For the sample, actives were picked, then their nearest neighbours and some compounds at random.",
  "data": [
    {"test": "inhibition of PrP 5' UTR reporter expression (AID 488862); also: 0 = median of the neutral control wells", "settings": "cell-based PrP 5' UTR mRNA reporter, plate reader; stronger effect = higher value; concentration not given here", "values": [
      {"smiles": "CSc1nc(N(C)NC(=O)c2cccc(C)c2)c2ccccc2n1", "inhibition": "30.9% (inactive)"},
      {"smiles": "COc1ccc(C(=O)C2CCCN(C(=O)c3cnsn3)C2)c(C)c1", "note": "(stereo not given)", "inhibition": "-10.1% (inactive)"},
      {"smiles": "COc1cccc(-n2c(=S)[nH]c3c(oc4ccccc43)c2=O)c1", "inhibition": "-5.49% (inactive)"},
      {"smiles": "CC1=C(C)CC(C(=O)NNC(=O)c2ccccc2O)C(C(=O)O)C1", "note": "(stereo not given)", "inhibition": "-11.4% (inactive)"},
      {"smiles": "O=C(c1ccc(Cl)nc1)N1CCN(S(=O)(=O)c2ccc3c(c2)OCCO3)CC1", "inhibition": "-18.9% (inactive)"},
      {"smiles": "CCOc1cc(NS(=O)(=O)c2ccc(OC)cc2)c(OCC)cc1NC(C)=O", "inhibition": "64.1% (active)"},
      {"smiles": "Cc1ccc(Cc2cnc(N)s2)o1", "inhibition": "-14.5% (inactive)"},
      {"smiles": "COc1ccccc1CNS(=O)(=O)c1ccc(C)cc1", "inhibition": "-15.1% (inactive)"},
      {"smiles": "CN=C1SC(C(=O)O)CC(=O)N1C", "note": "(stereo not given)", "inhibition": "-12.6% (inactive)"},
      {"smiles": "Cc1c(CN2CCCC(C(=O)c3cccc(Cl)c3)C2)c(=O)n(-c2ccccc2)n1C", "note": "(stereo not given)", "inhibition": "-12.1% (inactive)"},
      {"smiles": "CC(C)CN1CC(C)C(=O)N(c2ccccc2)C1=S", "note": "(stereo not given)", "inhibition": "-12.4% (inactive)"},
      {"smiles": "Cc1ccc(/C=N/NC(=O)COc2ccccc2-c2ccccc2)cc1", "inhibition": "70% (active)"},
      {"smiles": "COc1ccc(C(=O)Nc2cc(C)c(NC(=O)c3ccccc3OC)cn2)cc1", "inhibition": "-9.89% (inactive)"},
      {"smiles": "CCOCCN(C=O)c1cccc(OC)c1", "inhibition": "-5.07% (inactive)"},
      {"smiles": "Cc1cc(NC(=O)Nc2ccc(Cl)cc2)n(-c2ccccc2)n1", "inhibition": "-39.6% (inactive)"},
      {"smiles": "CC(=O)Nc1ccc(C(=O)OCC(=O)Nc2ccc([N+](=O)[O-])cc2C(F)(F)F)cc1", "inhibition": "-18.6% (inactive)"},
      {"smiles": "Cc1nc(N=C(N)N)nc2c(C)cccc12", "inhibition": "-22.8% (inactive)"},
      {"smiles": "CCOc1ccc(NC(=O)CCS(=O)(=O)c2cccc3nsnc23)cc1", "inhibition": "-15.9% (inactive)"},
      {"smiles": "CC[n+]1c(C)n(-c2ccccc2)c2ccc(NC(C)=O)cc21", "inhibition": "-45% (inactive)"},
      {"smiles": "CC(C)(C)c1nc2ccccc2c(=O)n1N1C(=O)c2ccccc2C1=O", "inhibition": "-7.16% (inactive)"},
      {"smiles": "Cc1cc(NC(=O)/C=C/C(=O)N(CC(=O)NC2CCCC2)c2ccc(F)cc2)no1", "inhibition": "53.2% (active)"},
      {"smiles": "CCOc1cc(NC(=O)CCl)c(OCC)cc1NC(C)=O", "inhibition": "-34.2% (inactive)"},
      {"smiles": "CCc1nn(CCCN2CCN(c3cccc(Cl)c3)CC2)c(=O)n1CCOc1ccccc1", "inhibition": "-17.3% (inactive) and 2.12% (inactive)"},
      {"smiles": "COc1ccc(Nc2ncnc3ccc(Br)cc23)c(OC)c1", "inhibition": "72.3% (active)"},
      {"smiles": "O=c1c2ccccc2cnn1Cc1n[nH]c(=S)n1-c1ccccc1F", "inhibition": "-33.3% (inactive)"}
    ]}
  ]
}
